# Sampled rows, rich in hits. Any-hit rate of the full collection: about 6.7%.
# T cruzi growth-1 = T. cruzi intracellular proliferation inhibitors, primary screen, cell-based, beta-gal Tulahuen parasites, NIH3T3 host, luminescence. T. cruzi beta-gal in NIH3T3, GalScreen luminescence, 90 h. inhibition, % at 8.34 µM. 77,000 compounds, 5.9% hits;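 active = mean inhibition above about 93%, with at least 55% of replicates each passing it, limit read from the data, passing the limit was not always enough; inconclusive = only one of those two conditions holds; inactive = neither condition holds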
# C diff growth = C. difficile growth inhibitors, primary screen, HTS; growth activity, negative = inhibition, % at 16 µg/mL (by protocol); 86,000 compounds, 0.25% hits; Clostridium difficile clinical isolate growth, OD600, 24 h; hits give low values;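 active = mean growth activity at or below -80% and every replicate also at or below -80%; inconclusive = mean at or below -80% but some replicate above -80%; inactive = mean growth activity above -80%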;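 also: 0% = DMSO wells and -100% = levofloxacin 16 µg/mL wells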
# Pf Dd2 inh = P. falciparum Dd2 growth inhibitors, primary screen, SYBR Green fluorescence, single dose replicates; activity change, % at 10 µM; 72 h; hits give low values; 94,000 compounds, 2.3% hits; in the data active = activity change below about -80%; inconclusive = no clear call, values can overlap the other calls
# T cruzi growth-2 = T. cruzi intracellular proliferation inhibitors, confirmation, cell-based, NIH3T3 host, beta-gal parasite, luminescence, cherry-pick; shares compounds with T cruzi growth-1; T. cruzi beta-gal in NIH3T3, GalScreen luminescence, 90 h; inhibition, % at 8.35 µM; 5,600 compounds, 72% hits;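 active = mean replicate inhibition above about 95% and at least 55% of replicates individually reaching it, limit read from the data; inconclusive = only one of the two criteria is met; inactive = neither criterion is met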
# T cruzi growth-3 = inhibitors of intracellular T. cruzi replication, confirmation, NIH3T3 host cells, beta-gal parasites, cherry-pick, set 2; 5,600 compounds, 21% hits; T. cruzi beta-gal in NIH3T3, GalScreen luminescence, 90 h; shares compounds with T cruzi growth-1; inhibition, % at 2.09 µM;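 active = mean inhibition above about 95%, with at least 55% of replicates also reaching it, limit read from the data; inconclusive = meets just one of the two conditions; inactive = meets neither condition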;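 also: plate controls were neutral control median for no effect and positive control median for full effect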
# NIH3T3 tox = cytotoxicity in mouse NIH/3T3 fibroblasts, confirmation, cytotoxicity control for T. cruzi proliferation inhibitor project, cell-based, cherry-pick, single point | NIH/3T3 viability, CellTiter-Glo ATP luminescence, 90 h | shares compounds with T cruzi growth-1 | cytotoxicity (signal decrease), % at 8.35 µM | 5,600 compounds, 14% hits;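 active = mean signal decrease across replicates above about 35% based on untreated-well scatter, with enough replicates individually passing, limit read from the data; inconclusive = no rule stated though some were filed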;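 also: 0% = median of neutral control wells and 100% = median of positive control wells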
# NIH3T3 tox 2 = NIH/3T3 fibroblast cytotoxicity, confirmation, cytotoxicity control, cell-based, cherry-pick, single point, set 2; NIH/3T3 viability, CellTiter-Glo ATP luminescence, 90 h; inhibition, % at 24.9 µM; 5,600 compounds, 56% hits; AID 651744, 2012; shares compounds with T cruzi growth-1;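 active = mean loss of cell viability signal at or above a set limit, and enough replicates individually reaching it; inconclusive = meets only the mean limit or only the replicate share; inactive = meets neither condition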;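 also: 0% = median of neutral control wells and 100% = median of positive control wells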
# Active calls of the source: *; ? = inconclusive; nt = not tested or not shown.
SMILES,T cruzi growth-1,C diff growth,Pf Dd2 inh,T cruzi growth-2,T cruzi growth-3,NIH3T3 tox,NIH3T3 tox 2
COc1ccc(CN(C)C[C@@H]2OCCCC[C@@H](C)Oc3ccc(NC(=O)Nc4cccc5ccccc45)cc3C(=O)N([C@H](C)CO)C[C@@H]2C)cc1,112.8,-11.8,22.4,nt,nt,nt,nt
C[C@H]1CN([C@@H](C)CO)C(=O)c2cc(NC(=O)NC3CCCCC3)ccc2O[C@@H]1CN(C)Cc1ccccc1,3.4,-7.5,-6.7,nt,nt,nt,nt
O=C(C[C@H]1CC[C@@H]2[C@H](COC[C@H](O)CN2Cc2ccccc2)O1)N1CCOCC1,122.5*,5.9,-23.9,22.7,12.0,14.0,8.9
COc1ccc(NC(=O)N(C)C[C@H]2Oc3ccc(NS(=O)(=O)c4ccc(F)cc4)cc3CC(=O)N([C@H](C)CO)C[C@@H]2C)cc1,27.0,1.1,10.5,nt,nt,nt,nt
O=C(C[C@@H]1CC[C@H]2[C@@H](COC[C@H](O)CN2Cc2ccc(Oc3ccccc3)cc2)O1)N1CCN(c2ccccc2)CC1,129.8*,6.7,-72.7,102.3*,62.4,38.1*,100.5*
COc1ccc(S(=O)(=O)N(C)C[C@@H]2OCCCC[C@H](C)Oc3ccc(NS(=O)(=O)c4ccccc4)cc3C(=O)N([C@H](C)CO)C[C@@H]2C)cc1,66.9,-14.0,nt,nt,nt,nt,nt
C[C@H](CO)N1C[C@H](C)[C@H](CN(C)C(=O)NC2CCCCC2)Oc2c(NS(=O)(=O)c3ccc(F)cc3)cccc2C1=O,5.7,-0.6,-24.8,nt,nt,nt,nt
COc1cccc(NC(=O)N2[C@@H]3CNC[C@H]2C3c2ccc(-c3ccccc3)cc2)c1 (some centres undefined),nt,4.5,6.5,nt,nt,nt,nt
C[C@@H]1CN([C@@H](C)CO)C(=O)Cc2cc(NS(=O)(=O)c3ccc(F)cc3)ccc2O[C@@H]1CN(C)S(C)(=O)=O,25.8,-2.7,-0.7,nt,nt,nt,nt
CC(C)NC(=O)Nc1ccc2c(c1)C(=O)N([C@@H](C)CO)C[C@@H](C)[C@@H](CN(C)Cc1ccc(Oc3ccccc3)cc1)O2,nt,-10.0,2.2,nt,nt,nt,nt
O=S(=O)(c1ccccc1)N1C[C@H]2[C@@H](c3ccccc31)[C@@H](CO)N2Cc1ccc(F)cc1,84.0,26.5,2.0,nt,nt,nt,nt
Cc1ccc(S(=O)(=O)N[C@H]2CC[C@H](CC(=O)N3CCN(c4ccccc4)CC3)O[C@@H]2CO)cc1,-2.5,-2.7,-0.9,nt,nt,nt,nt
C/C=C/c1ccc([C@@H]2[C@H]3CN(S(=O)(=O)c4ccccc4)CCCCN3[C@H]2CO)cc1,83.9,-6.9,1.1,nt,nt,nt,nt
COCCNC(=O)C[C@@H]1CC[C@@H]2[C@H](COc3ccc(NC(=O)c4cc(C)on4)cc3C(=O)N2C)O1,-2.5,-3.5,7.4,nt,nt,nt,nt
Cc1noc(C)c1S(=O)(=O)Nc1ccc2c(c1)C(=O)N([C@@H](C)CO)C[C@@H](C)[C@H](CN(C)C(=O)CCCN(C)C)OCCCC[C@@H](C)O2,-14.9,-4.3,39.6,nt,nt,nt,nt
CO[C@@H]1CN(C)C(=O)c2cc(NC(=O)C3CC3)ccc2OC[C@@H](C)N(C(=O)CN2CCOCC2)C[C@H]1C,34.4,nt,0.7,nt,nt,nt,nt
CO[C@H]1CN(C)C(=O)c2ccc(NC(=O)c3ccc(F)cc3)cc2OC[C@@H](C)N(C(C)=O)C[C@@H]1C,-32.7,nt,-13.4,nt,nt,nt,nt
O=C(Nc1ccccc1)N1CCCCN2[C@H](CO)[C@@H](c3ccc(C#Cc4cccnc4)cc3)[C@@H]2C1,68.4,36.2,-23.6,nt,nt,nt,nt
C[C@H]1CCCCO[C@@H](CN(C)C)[C@@H](C)CN([C@@H](C)CO)C(=O)c2cc(NC(=O)Nc3ccc(C(F)(F)F)cc3)ccc2O1,37.5,11.7,-10.5,nt,nt,nt,nt
COc1ccc(S(=O)(=O)Nc2ccc3c(c2)C(=O)N([C@H](C)CO)C[C@@H](C)[C@H](CN(C)CC2CC2)O3)cc1,18.5,0.9,-20.1,nt,nt,nt,nt
COc1ccc2c3c(n(C)c2c1)[C@H](CO)N(CC1CC1)CC31CCN(S(=O)(=O)c2cn(C)cn2)CC1,nt,4.8,6.1,nt,nt,nt,nt
C[C@@H]1CN([C@@H](C)CO)C(=O)c2cc(C#CC3CC3)cnc2O[C@@H]1CN(C)S(C)(=O)=O,49.8,nt,13.8,nt,nt,nt,nt
CCCC(=O)Nc1ccc2c(c1)OC[C@H](C)N(C(C)=O)C[C@H](C)[C@@H](OC)CN(C)C2=O,nt,0.9,2.1,nt,nt,nt,nt
C[C@@H]1CN([C@H](C)CO)C(=O)c2cc(NS(=O)(=O)c3ccc(Cl)cc3)ccc2O[C@@H](C)CCCCO[C@@H]1CN(C)S(=O)(=O)c1ccc(Cl)cc1,?,2.2,-73.2,99.7*,112.0*,-13.0,?
CCCN(C)C[C@@H]1OCCCC[C@H](C)Oc2ccc(NC(=O)C3CCCCC3)cc2C(=O)N([C@@H](C)CO)C[C@@H]1C,111.5*,9.2,-82.8*,95.7*,71.0,10.1,24.1
SMILES,T cruzi growth-1,C diff growth,Pf Dd2 inh,T cruzi growth-2,T cruzi growth-3,NIH3T3 tox,NIH3T3 tox 2
C[C@@H]1CN([C@@H](C)CO)C(=O)c2cc(NC(=O)NC3CCCCC3)ccc2O[C@@H]1CN(C)Cc1ccc(-c2ccccc2)cc1,95.7*,9.5,6.4,100.3*,100.6*,53.9*,64.7*
C[C@@H]1CCCCO[C@H](CN(C)C(=O)NC2CCCCC2)[C@@H](C)CN([C@H](C)CO)C(=O)c2cc(NC(=O)Nc3cccc4ccccc34)ccc2O1,103.7*,-5.5,-34.9,108.8*,30.3,-21.0,-15.0
Cn1cnc(S(=O)(=O)N[C@@H]2CC[C@@H](CC(=O)N3CCN(c4ccccc4)CC3)O[C@H]2CO)c1,-37.0,nt,19.9,nt,nt,nt,nt
N#Cc1cccc(-c2ccc([C@@H]3[C@H](CO)N4CCCCN(C(=O)Nc5ccccc5)C[C@@H]34)cc2)c1,97.8*,37.5,-16.8,107.9*,87.7,35.8*,105.6*
CO[C@H]1CN(C)C(=O)c2cc(NS(=O)(=O)c3ccccc3C)ccc2OC[C@@H](C)N(C)C[C@H]1C,-18.7,nt,-57.5,nt,nt,nt,nt
COc1ccc(S(=O)(=O)N2CCCCN3[C@H](C2)[C@@H](c2ccc(C#CC(C)C)cc2)[C@@H]3CO)cc1,104.6*,13.4,-25.0,102.0*,111.7*,22.1,96.9*
N#C[C@@H]1[C@@H](c2ccc(C#Cc3cccnc3)cc2)[C@@H](CO)N1C(=O)C1CCC1,59.8,3.5,2.2,nt,nt,nt,nt
C[C@H](CO)N1C[C@H](C)[C@@H](CN(C)Cc2ccc(-c3ccccc3)cc2)Oc2ccc(NC(=O)Nc3ccccc3)cc2C1=O,20.8,4.4,-3.9,nt,nt,nt,nt
O=S(=O)(c1ccccc1)N1C[C@H]2[C@@H](c3ccccc31)[C@@H](CO)N2Cc1ccc2c(c1)OCO2,101.3*,-5.4,-46.5,101.1*,44.3,18.1,16.0
COc1ccc(NC(=O)Nc2ccc3c(c2)C(=O)N([C@H](C)CO)C[C@H](C)[C@H](CN(C)Cc2ccc(Cl)c(Cl)c2)OCCCC[C@@H](C)O3)cc1,120.9*,-0.8,-44.4,103.6*,107.3*,6.0,-1.2

# Bioassay records deposited in PubChem BioAssay by Broad Institute.
